# In PMC7862700, “An all-to-all approach to the identification of sequence-specific readers for epigenetic DNA modifications on cytosine”:
# What was measured:
# Test in all cases: DAPPL (digital affinity profiling via proximity ligation, sequencing); 10 mM Tris-HCl pH 7.5, 50 mM NaCl, 1 mM DTT, 4% glycerol, room temperature, 30 min; GST-TFs on glutathione beads, 16-mer random dsDNA library, 0.1% formaldehyde crosslink after washing; high values mean tight binding
# [1] = target: T1, FLI1 (Homo sapiens, UniProt Q01543 1-452); conditions: protein: recombinant; tags: N-terminal GST; dsDNA, one strand shown
# T1 sequence: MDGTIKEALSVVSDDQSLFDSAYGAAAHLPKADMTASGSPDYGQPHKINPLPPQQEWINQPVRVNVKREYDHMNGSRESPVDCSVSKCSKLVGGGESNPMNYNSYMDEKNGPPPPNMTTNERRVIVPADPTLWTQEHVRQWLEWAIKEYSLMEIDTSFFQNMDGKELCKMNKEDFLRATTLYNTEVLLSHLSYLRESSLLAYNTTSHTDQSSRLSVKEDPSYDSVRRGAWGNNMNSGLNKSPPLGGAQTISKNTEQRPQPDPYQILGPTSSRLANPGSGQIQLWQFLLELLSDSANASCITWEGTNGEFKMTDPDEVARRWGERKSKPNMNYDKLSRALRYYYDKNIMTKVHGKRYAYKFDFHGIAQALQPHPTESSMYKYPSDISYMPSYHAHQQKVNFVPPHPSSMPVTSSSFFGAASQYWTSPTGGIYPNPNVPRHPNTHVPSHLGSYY
# Summary of the method: (§1)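 Human transcription factors fused to GST were expressed in yeast, captured on glutathione beads, given DNA barcodes and pooled with a GST-only negative control. Pools were incubated with 200 nmole of a 16-mer random double-stranded DNA library in Tris/NaCl/DTT/glycerol buffer at room temperature for 30 min. They were then washed, crosslinked with 0.1% formaldehyde, proximity-ligated (BsaI/T4 ligase, 1 h, 37 °C), PCR-amplified and sequenced on an Illumina NextSeq500. Binding signal is each 6-mer's read frequency for a factor divided by its frequency for the GST control.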
# [2] = target: T2, ELK1 (Homo sapiens, UniProt P19419 1-428); conditions: protein: recombinant; tags: N-terminal GST; dsDNA, one strand shown
# T2 sequence: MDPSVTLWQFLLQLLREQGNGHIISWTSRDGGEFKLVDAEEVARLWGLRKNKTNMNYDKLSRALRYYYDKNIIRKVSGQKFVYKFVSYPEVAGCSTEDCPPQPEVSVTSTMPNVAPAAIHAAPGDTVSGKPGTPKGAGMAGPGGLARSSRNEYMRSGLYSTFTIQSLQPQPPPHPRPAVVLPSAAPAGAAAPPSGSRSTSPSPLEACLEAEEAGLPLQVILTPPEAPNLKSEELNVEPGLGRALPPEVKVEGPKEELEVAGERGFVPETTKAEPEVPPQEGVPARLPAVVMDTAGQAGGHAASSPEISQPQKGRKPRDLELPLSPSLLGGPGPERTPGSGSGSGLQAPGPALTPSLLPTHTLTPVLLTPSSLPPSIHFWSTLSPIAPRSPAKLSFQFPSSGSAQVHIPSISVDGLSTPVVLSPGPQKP
# Summary of the method: as §1
# [3] = target: T3, GABPA (Homo sapiens, UniProt Q06546 1-454); conditions: protein: recombinant; tags: N-terminal GST; dsDNA, one strand shown
# T3 sequence: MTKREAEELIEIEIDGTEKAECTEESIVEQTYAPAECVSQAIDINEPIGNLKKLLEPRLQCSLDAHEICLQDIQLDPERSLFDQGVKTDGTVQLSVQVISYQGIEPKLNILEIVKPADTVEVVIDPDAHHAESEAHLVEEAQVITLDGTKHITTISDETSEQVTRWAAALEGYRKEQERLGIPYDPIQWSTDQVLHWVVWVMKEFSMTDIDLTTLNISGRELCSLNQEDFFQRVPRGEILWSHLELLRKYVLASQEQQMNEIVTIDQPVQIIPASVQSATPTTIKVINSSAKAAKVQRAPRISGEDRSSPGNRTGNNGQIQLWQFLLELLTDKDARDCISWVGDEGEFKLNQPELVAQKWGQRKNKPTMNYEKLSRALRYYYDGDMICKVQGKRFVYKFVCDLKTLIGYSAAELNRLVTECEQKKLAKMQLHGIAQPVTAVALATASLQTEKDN
# Summary of the method: as §1
# [4] = target: T4, ERG (Homo sapiens, UniProt P11308 1-479); conditions: protein: recombinant; tags: N-terminal GST; dsDNA, one strand shown
# T4 sequence: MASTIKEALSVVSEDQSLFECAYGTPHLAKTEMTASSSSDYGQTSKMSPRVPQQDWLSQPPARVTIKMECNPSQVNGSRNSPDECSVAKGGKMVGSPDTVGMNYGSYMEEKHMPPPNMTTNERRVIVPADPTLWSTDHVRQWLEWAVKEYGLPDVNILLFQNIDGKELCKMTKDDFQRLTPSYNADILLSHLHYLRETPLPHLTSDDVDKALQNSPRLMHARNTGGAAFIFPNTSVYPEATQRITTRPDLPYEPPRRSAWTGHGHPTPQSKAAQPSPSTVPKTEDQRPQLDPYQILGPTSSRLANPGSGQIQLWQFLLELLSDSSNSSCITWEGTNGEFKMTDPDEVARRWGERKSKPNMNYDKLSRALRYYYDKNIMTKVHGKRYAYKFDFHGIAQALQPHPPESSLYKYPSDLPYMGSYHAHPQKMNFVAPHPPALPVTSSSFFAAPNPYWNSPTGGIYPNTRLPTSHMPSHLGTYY
# Summary of the method: as §1
# [5] = target: ELF1 (Homo sapiens, UniProt P32519 1-619); conditions: protein: recombinant; tags: N-terminal GST; dsDNA, one strand shown
# Summary of the method: as §1
# [6] = target: T5, EHF (Homo sapiens, UniProt Q9NZC4 1-300); conditions: protein: recombinant; tags: N-terminal GST; dsDNA, one strand shown
# T5 sequence: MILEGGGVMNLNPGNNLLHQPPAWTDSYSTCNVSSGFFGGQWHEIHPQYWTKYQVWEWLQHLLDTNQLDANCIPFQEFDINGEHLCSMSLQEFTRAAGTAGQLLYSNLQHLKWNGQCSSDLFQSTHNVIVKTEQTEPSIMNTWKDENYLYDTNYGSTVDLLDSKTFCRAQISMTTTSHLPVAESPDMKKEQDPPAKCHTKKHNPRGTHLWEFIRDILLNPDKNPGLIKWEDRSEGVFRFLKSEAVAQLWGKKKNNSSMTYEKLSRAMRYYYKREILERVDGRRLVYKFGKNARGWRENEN
# Summary of the method: as §1
# [7] = target: SPI1 (Homo sapiens, UniProt P17947 1-270); conditions: protein: recombinant; tags: N-terminal GST; dsDNA, one strand shown
# Summary of the method: as §1
# [8] = target: SPIB (Homo sapiens, UniProt Q01892 1-262); conditions: protein: recombinant; tags: N-terminal GST; dsDNA, one strand shown
# Summary of the method: as §1
# [9] = target: T6, ELK3 (Homo sapiens, UniProt P41970 1-407); conditions: protein: recombinant; tags: N-terminal GST; dsDNA, one strand shown
# T6 sequence: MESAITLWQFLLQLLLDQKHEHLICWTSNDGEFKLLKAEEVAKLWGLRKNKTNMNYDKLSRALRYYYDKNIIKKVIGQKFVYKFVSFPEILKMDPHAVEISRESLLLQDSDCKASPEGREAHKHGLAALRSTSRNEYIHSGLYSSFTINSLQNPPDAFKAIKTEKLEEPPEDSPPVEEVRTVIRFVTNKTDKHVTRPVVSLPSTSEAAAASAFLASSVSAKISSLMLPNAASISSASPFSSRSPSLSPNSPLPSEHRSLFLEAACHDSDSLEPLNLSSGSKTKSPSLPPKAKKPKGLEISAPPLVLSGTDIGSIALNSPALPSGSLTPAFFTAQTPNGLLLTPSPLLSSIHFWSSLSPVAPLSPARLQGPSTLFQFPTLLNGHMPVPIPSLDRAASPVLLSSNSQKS
# Summary of the method: as §1
# [10] = target: T7, FEV (Homo sapiens, UniProt Q99581 1-238); conditions: protein: recombinant; tags: N-terminal GST; dsDNA, one strand shown
# T7 sequence: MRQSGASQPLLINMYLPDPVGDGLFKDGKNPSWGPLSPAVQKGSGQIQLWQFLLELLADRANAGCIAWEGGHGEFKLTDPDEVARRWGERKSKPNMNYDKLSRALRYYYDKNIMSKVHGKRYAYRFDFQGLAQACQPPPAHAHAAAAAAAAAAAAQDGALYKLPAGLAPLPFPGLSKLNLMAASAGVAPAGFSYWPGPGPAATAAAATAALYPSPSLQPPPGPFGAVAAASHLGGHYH
# Summary of the method: as §1
# [11] = target: ETV5 (Homo sapiens, UniProt P41161 1-510); conditions: protein: recombinant; tags: N-terminal GST; dsDNA, one strand shown
# Summary of the method: as §1
# [12] = target: HSF1 (Homo sapiens, UniProt Q00613 1-529); conditions: protein: recombinant; tags: N-terminal GST; chain copies: 3; dsDNA, one strand shown
# Summary of the method: as §1
# [13] = target: T8, SPIC (Homo sapiens, UniProt Q8N5J4 1-248); conditions: protein: recombinant; tags: N-terminal GST; dsDNA, one strand shown
# T8 sequence: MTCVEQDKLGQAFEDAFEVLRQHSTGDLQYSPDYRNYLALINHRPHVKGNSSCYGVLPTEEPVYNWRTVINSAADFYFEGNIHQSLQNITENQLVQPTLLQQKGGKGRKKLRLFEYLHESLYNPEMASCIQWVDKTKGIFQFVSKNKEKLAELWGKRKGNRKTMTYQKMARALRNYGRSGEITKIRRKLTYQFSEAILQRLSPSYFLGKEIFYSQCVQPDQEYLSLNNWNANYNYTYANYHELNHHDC
# Summary of the method: as §1
# [14] = target: ELF4 (Homo sapiens, UniProt Q99607 1-663); conditions: protein: recombinant; tags: N-terminal GST; dsDNA, one strand shown
# Summary of the method: as §1
# [15] = target: T9, ELK4 (Homo sapiens, UniProt P28324-2 1-405); conditions: protein: recombinant; tags: N-terminal GST; dsDNA, one strand shown
# T9 sequence: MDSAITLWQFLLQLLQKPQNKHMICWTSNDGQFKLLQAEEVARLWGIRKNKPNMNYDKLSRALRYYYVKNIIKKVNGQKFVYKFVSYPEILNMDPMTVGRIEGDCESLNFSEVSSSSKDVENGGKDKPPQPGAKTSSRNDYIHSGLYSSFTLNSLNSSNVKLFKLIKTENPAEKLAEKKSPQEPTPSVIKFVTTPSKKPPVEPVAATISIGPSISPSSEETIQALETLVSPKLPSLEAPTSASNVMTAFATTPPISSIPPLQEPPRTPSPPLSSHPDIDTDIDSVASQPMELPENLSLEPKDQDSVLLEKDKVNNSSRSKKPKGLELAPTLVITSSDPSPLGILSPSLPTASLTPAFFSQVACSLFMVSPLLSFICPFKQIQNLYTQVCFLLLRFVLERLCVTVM
# Summary of the method: as §1
# [16] = target: T10, ETV2 (Homo sapiens, UniProt O00321 1-342); conditions: protein: recombinant; tags: N-terminal GST; dsDNA, one strand shown
# T10 sequence: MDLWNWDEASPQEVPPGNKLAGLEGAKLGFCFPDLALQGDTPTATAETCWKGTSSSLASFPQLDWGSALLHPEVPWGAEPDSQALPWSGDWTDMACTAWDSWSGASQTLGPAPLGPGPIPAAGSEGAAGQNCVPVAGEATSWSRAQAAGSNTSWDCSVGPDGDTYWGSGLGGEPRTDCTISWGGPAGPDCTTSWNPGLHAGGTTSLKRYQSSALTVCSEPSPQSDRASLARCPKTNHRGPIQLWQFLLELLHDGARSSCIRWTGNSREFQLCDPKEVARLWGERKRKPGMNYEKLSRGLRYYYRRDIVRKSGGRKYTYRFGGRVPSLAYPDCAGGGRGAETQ
# Summary of the method: as §1
# [17] = target: T11, ELF3 (Homo sapiens, UniProt P78545 1-371); conditions: protein: recombinant; tags: N-terminal GST; dsDNA, one strand shown
# T11 sequence: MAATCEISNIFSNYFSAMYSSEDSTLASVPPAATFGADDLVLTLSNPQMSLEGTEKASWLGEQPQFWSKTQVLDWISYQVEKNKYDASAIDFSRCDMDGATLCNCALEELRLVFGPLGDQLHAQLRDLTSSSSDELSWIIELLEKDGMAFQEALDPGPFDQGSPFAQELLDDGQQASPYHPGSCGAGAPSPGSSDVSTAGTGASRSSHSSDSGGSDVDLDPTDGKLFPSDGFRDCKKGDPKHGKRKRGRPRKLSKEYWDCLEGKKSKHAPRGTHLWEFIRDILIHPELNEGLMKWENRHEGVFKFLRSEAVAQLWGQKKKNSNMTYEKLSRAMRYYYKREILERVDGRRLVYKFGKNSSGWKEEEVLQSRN
# Summary of the method: as §1
# [18] = target: CRX (Homo sapiens, UniProt O43186 1-299); conditions: protein: recombinant; tags: N-terminal GST; dsDNA, one strand shown
# Summary of the method: as §1
# [19] = target: ETV1 (Homo sapiens, UniProt P50549 1-477); conditions: protein: recombinant; tags: N-terminal GST; dsDNA, one strand shown
# Summary of the method: as §1
# ETV5, sequence (P41161 whole entry): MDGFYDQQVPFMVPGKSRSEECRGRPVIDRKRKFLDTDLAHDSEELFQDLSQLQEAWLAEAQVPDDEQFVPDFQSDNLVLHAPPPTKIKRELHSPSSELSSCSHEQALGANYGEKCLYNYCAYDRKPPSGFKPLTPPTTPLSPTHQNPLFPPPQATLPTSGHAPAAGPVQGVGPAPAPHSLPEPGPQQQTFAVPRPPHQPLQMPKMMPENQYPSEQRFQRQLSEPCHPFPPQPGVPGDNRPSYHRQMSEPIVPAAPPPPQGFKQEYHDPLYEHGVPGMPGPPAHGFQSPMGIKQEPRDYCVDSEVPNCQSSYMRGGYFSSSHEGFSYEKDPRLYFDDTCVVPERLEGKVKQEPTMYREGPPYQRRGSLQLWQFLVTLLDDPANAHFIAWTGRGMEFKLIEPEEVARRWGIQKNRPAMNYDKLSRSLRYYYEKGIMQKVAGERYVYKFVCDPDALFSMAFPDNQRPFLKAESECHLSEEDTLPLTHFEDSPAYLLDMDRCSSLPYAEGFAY
# ELF1, sequence (P32519 whole entry): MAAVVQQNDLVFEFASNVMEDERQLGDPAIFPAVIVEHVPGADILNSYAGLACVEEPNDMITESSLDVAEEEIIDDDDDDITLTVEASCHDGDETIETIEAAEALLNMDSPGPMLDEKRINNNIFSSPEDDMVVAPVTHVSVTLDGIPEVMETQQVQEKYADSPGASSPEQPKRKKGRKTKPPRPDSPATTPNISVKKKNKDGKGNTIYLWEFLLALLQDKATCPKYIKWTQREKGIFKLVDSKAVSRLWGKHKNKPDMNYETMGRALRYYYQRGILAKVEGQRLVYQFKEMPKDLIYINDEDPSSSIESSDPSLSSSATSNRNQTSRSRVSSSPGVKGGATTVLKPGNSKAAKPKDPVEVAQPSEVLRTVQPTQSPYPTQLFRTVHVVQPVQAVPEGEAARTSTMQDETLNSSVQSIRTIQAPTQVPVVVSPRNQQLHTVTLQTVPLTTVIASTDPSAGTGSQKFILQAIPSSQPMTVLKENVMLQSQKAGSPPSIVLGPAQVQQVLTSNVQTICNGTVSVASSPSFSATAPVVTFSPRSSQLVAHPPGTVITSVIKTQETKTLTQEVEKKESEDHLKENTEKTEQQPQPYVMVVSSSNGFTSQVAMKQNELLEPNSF
# ELF4, sequence (Q99607 whole entry): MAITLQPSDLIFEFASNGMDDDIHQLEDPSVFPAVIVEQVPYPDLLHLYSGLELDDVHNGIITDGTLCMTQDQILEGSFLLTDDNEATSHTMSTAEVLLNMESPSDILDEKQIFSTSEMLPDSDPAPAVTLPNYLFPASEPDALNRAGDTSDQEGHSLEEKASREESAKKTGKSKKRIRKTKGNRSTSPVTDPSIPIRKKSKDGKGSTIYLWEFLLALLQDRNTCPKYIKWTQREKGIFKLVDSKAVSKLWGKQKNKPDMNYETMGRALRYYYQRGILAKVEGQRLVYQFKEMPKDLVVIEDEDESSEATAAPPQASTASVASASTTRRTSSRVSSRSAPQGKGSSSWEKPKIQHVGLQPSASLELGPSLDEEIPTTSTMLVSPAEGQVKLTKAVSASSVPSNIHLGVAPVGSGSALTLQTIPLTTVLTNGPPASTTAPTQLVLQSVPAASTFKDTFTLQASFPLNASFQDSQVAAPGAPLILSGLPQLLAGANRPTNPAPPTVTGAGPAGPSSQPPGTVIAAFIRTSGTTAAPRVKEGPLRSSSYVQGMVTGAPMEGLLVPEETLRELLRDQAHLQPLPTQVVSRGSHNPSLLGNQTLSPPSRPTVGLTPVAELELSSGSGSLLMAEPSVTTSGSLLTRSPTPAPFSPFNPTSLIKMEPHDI
# CRX, sequence (O43186 whole entry): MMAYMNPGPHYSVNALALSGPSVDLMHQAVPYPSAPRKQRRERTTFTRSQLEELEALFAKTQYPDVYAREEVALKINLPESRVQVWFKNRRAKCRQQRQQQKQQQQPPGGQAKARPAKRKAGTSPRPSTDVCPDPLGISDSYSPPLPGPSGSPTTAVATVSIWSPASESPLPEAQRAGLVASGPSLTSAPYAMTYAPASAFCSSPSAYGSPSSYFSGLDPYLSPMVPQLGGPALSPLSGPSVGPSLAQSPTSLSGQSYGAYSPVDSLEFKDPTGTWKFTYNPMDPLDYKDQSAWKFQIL
# SPIB, sequence (Q01892 whole entry): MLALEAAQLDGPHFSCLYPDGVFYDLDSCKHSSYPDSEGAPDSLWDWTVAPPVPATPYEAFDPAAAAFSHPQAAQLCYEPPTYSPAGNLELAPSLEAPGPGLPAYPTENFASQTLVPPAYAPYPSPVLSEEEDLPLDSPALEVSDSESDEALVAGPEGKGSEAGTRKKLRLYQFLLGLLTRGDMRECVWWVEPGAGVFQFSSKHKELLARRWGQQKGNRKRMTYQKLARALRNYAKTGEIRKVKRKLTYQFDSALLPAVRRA
# HSF1, sequence (Q00613 whole entry): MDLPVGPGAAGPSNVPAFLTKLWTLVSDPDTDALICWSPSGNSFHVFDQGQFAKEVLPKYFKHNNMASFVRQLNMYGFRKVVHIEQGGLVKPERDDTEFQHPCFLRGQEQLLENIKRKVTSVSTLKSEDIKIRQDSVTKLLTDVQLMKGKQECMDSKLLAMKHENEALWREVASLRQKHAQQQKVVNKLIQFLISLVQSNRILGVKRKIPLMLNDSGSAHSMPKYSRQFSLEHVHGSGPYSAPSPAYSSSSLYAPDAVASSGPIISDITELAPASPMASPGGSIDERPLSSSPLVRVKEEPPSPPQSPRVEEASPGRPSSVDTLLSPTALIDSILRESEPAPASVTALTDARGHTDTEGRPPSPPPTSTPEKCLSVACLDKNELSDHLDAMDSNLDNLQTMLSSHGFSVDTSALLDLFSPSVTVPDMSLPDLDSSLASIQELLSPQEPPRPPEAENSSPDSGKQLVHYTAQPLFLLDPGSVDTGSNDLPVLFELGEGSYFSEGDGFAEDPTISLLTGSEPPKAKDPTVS
# ETV1, sequence (P50549 whole entry): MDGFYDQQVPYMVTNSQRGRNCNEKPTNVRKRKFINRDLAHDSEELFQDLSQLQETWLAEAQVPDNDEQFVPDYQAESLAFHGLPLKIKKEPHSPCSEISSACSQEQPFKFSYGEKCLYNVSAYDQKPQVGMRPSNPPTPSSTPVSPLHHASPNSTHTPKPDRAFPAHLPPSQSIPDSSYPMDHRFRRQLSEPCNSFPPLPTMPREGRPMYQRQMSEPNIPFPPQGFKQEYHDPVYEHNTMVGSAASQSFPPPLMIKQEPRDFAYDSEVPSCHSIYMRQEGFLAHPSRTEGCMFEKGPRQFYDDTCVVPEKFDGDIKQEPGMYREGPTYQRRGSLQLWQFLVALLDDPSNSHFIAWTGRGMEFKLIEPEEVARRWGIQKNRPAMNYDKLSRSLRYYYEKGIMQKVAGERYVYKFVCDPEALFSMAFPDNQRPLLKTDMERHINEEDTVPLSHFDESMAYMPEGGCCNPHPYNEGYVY
sequence,measurement,setting,value
TCGATC,binding signal,[1],"1.31 fold enrichment (6-mer frequency, TF over GST control)"
same,binding signal,[2],"1.08 fold enrichment (6-mer frequency, TF over GST control)"
same,binding signal,[3],"1.14 fold enrichment (6-mer frequency, TF over GST control)"
same,binding signal,[4],"1.18 fold enrichment (6-mer frequency, TF over GST control)"
same,binding signal,[5],"1.27 fold enrichment (6-mer frequency, TF over GST control)"
same,binding signal,[6],"1.16 fold enrichment (6-mer frequency, TF over GST control)"
same,binding signal,[7],"1.11 fold enrichment (6-mer frequency, TF over GST control)"
same,binding signal,[8],"1.25 fold enrichment (6-mer frequency, TF over GST control)"
same,binding signal,[9],"1.27 fold enrichment (6-mer frequency, TF over GST control)"
same,binding signal,[10],"1.09 fold enrichment (6-mer frequency, TF over GST control)"
same,binding signal,[11],"1.19 fold enrichment (6-mer frequency, TF over GST control)"
same,binding signal,[12],"1.54 fold enrichment (6-mer frequency, TF over GST control)"
same,binding signal,[13],"1.1 fold enrichment (6-mer frequency, TF over GST control)"
same,binding signal,[14],"1.14 fold enrichment (6-mer frequency, TF over GST control)"
same,binding signal,[15],"1.15 fold enrichment (6-mer frequency, TF over GST control)"
same,binding signal,[16],"1.06 fold enrichment (6-mer frequency, TF over GST control)"
same,binding signal,[17],"1.17 fold enrichment (6-mer frequency, TF over GST control)"
same,binding signal,[18],"1.23 fold enrichment (6-mer frequency, TF over GST control)"
same,binding signal,[19],"1.16 fold enrichment (6-mer frequency, TF over GST control)"
